# According to PubChem BioAssay (NCATS):
# Records with an inconclusive call do not appear. A call without a number means that no potency is given here. Activity calls are given as the source filed them. Calls come from the whole dose curve; as a rule, active = well fitted curve in the direction sought with a large enough effect; inconclusive = small, poorly fitted or top-dose-only effect, or another doubt; inactive = no such curve, though single readings can be large; an effect the other way counts as inactive or inconclusive.
# Assays:
# [1] = target: Cellular tumor antigen p53 (Homo sapiens) (UniProt P04637); assay: Primary qHTS for small molecule compounds that upregulate eGFP-tagged delta133p53alpha (in N-terminal) cells. (AID 2060322); conditions: NCI-H358 eGFP-delta133p53alpha fluorescence, 24 h; activation: hits give high values; note: nearly all actives have a fitted effect of over 75% in size; note: potency is the fitted concentration of half-maximal effect;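 for activation: cells pre-induced with doxycycline then dosed without doxycycline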
# How it was run: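 NCI-H358 cells pre-induced 24 h with 10 ng/ml doxycycline for eGFP-delta133p53alpha, plated dox-free and exposed 24 h at 37C to titrated compounds. Fixed, Hoechst-stained; gated GFP peak intensity by laser scanning cytometry, normalized to DMSO (0%) and 57.5 uM 5-azacytidine (100%).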
# [2] = target: Aldehyde dehydrogenase, mitochondrial (Homo sapiens) (UniProt P05091); assay: qHTS for Inhibitors of the Aldehyde Dehydrogenase Family (ALDH2) Primary screen (AID 2061308); conditions: ALDH2 enzyme inhibition qHTS, 1536-well; series mostly up to 56 µM; note: nearly all actives have a fitted effect of over 55% in size
# [3] = target: Retinaldehyde dehydrogenase 3 (Homo sapiens) (UniProt P47895); assay: qHTS for Inhibitors of the Aldehyde Dehydrogenase Family (ALDH1A3) Primary screen (AID 2061315); conditions: ALDH inhibition qHTS; series mostly up to 56 µM
# Chain of Cellular tumor antigen p53 (Homo sapiens) (P04637 whole entry, looked up): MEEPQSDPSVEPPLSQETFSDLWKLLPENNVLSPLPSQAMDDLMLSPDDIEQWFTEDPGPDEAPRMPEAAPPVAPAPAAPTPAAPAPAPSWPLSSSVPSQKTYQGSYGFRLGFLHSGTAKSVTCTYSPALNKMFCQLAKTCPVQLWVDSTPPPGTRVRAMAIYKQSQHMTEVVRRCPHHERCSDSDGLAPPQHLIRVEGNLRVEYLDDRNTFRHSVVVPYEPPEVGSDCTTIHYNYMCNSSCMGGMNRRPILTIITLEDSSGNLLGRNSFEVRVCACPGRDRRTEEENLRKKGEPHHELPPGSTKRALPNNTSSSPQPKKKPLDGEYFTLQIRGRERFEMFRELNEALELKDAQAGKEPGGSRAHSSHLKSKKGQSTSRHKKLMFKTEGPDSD
SMILES,activation [1],Potency [2],Potency [3],Potency [1]
CC1=CC23[C@H](C=C(C(=O)O)[C@@H]2COC(=O)[C@]3(O)CO)[C@@H]1C (stereo partly drawn),-6.87% (inactive),inactive,inactive,–
CNc1nc(Cc2ccccc2)nc2c1CCNC[C@@H]2C,19% (inactive),inactive,inactive,–
CC(=O)O[C@H]1[C@H](OC(=O)C(C)C)[C@]2(C)OC3(CC[C@]2(C)[C@H]2CCC[C@]4(CO4)[C@]12C)COC(=O)C3 (stereo partly drawn),1.53% (inactive),inactive,inactive,–
C[C@@H]1O[C@@H](OC[C@H]2O[C@@H](OCCc3ccccc3)[C@H](O)[C@@H](O)[C@@H]2O)[C@H](O)[C@H](O)[C@H]1O,-8.4% (inactive),inactive,inactive,–
C[C@@H]1O[C@@H](O[C@H]2[C@H](O)[C@@H](O[C@@H]3O[C@H](CO)[C@H](O)[C@H](O)[C@H]3O)[C@H](O[C@H]3CC[C@@]4(C)C(CC[C@]5(C)C4CC=C4[C@@H]6CC(C)(C)CC[C@]6(C(=O)O[C@@H]6O[C@H](CO)[C@@H](O)[C@H](O)[C@H]6O)CC[C@]45C)C3(C)C)O[C@@H]2C(=O)O)[C@H](O)[C@H](O)[C@H]1O (stereo partly drawn),5.34% (inactive),inactive,inactive,–
C/C1=C/CCC2=CC(OC2=O)C(C)(C)/C=C/C1=O (stereo not drawn),–,inactive,inactive,4.26 µM (active)
Nc1nc2c(ncn2[C@@H]2O[C@@H]3COP(=O)(O)O[C@H]3[C@H]2O)c(=O)[nH]1,12.3% (inactive),inactive,inactive,–
CC1OC(OC2C(O)C(C(=O)O)OC(OC3CCC4(C)C(CCC5(C)C4C=CC4=C6CC(C)(C)CC(O)C6(C)CCC45C)C3(C)C)C2OC2OCC(O)C(O)C2O)C(O)C(O)C1O (stereo not drawn),-19.1% (inactive),inactive,inactive,–
CC(=O)N[C@H]1[C@H](O[C@H]2CC[C@@]3(C)C(CC[C@]4(C)C3CC=C3C5CC(C)(C)CC[C@]5(C(=O)O)C(O)C[C@]34C)C2(C)C)O[C@H](CO[C@@H]2O[C@H](C)[C@H](O)[C@H](O)[C@H]2O[C@@H]2OC[C@@H](O)[C@H](O)[C@H]2O)[C@@H](O)[C@@H]1O (stereo partly drawn),13.4% (inactive),inactive,inactive,–
C=C1CCC2[C@@](C)(C(=O)O)CCC[C@@]2(C)[C@@H]1CCc1ccoc1 (stereo partly drawn),1.79% (inactive),inactive,inactive,–
C[C@@H]1C[C@H](C)CN(CCC(=O)Nc2ccc(Br)cc2)C1,13.4% (inactive),inactive,inactive,–
CC(=O)OCC(=O)[C@@]12O[C@@H]1C[C@H]1[C@@H]3CC=C4C[C@@H](O)CC[C@]4(C)[C@H]3CC[C@@]12C,29% (inactive),inactive,inactive,–
COC(=O)C1=COC(OC2OC(CO)C(O)C(O)C2O)C2C(C)CC(=O)C12O (stereo not drawn),-4.46% (inactive),inactive,inactive,–
O=C(Nc1ccc(-c2ccncc2)cc1)N[C@H](CO)c1ccccc1,-25.9% (inactive),inactive,inactive,–
C=C1C(=O)O[C@@H]2[C@H]3C(C)=CC(=O)C3=C(C)CC[C@@H]12,–,inactive,inactive,10.7 µM (active)
COc1c2c(c(C)c3c1C(=O)OC3)O[C@@]1(C)C[C@@H](O)[C@]34O[C@](OC)(CC[C@]3(C)[C@H]1C2)OC4(C)C,-1.53% (inactive),inactive,inactive,–
COC(=O)C1=COC(OC2OC(CO)C(O)C(O)C2O)C2C(COC(=O)/C=C/c3ccc(O)cc3)C(O)C(O)C12 (stereo not drawn),-6.87% (inactive),inactive,inactive,–
CC(=O)N1CCN(NC(=O)c2ccc(F)cc2)CC1,-2.39% (inactive),inactive,inactive,–
O=C(OCc1cccc(O)c1O[C@@H]1O[C@H](CO)[C@@H](O)[C@H](O)[C@H]1O)C1(O)C(=O)C2C=CC1C1C=CC(=O)C(O)(C(=O)OCc3cccc(O)c3O[C@@H]3O[C@H](CO)[C@@H](O)[C@H](O)[C@H]3O)C21 (stereo partly drawn),-29.8% (inactive),inactive,inactive,–
CC(C)(O)CC(CO)NC(=O)CC(O)CC(=O)Cc1ccccc1 (stereo not drawn),22.1% (inactive),inactive,inactive,–
Nc1nonc1C(=Nc1ccc(F)c(Cl)c1)NO,-6.33% (inactive),inactive,inactive,–
CC1=C(COC2OC(CO)C(O)C(O)C2O)C(C(CO)C(=O)O)CC1 (stereo not drawn),-6.87% (inactive),inactive,inactive,–
c1ccc(N2CCN(CCc3nn[nH]n3)CC2)cc1,-1.43% (inactive),inactive,inactive,–
COc1c(C)c(OCC(O)C(C)(C)O)cc2c1COC2=O (stereo not drawn),5.34% (inactive),inactive,inactive,–
C=C1CCC2[C@](C)(CCC[C@]2(C)C(=O)O)[C@H]1CC/C(C)=C/C(=O)OC (stereo partly drawn),17.9% (inactive),inactive,inactive,–
C=C(COC(=O)C(C)C)C1Oc2cc(C(C)=O)ccc2C1OC(=O)C(C)C (stereo not drawn),2.29% (inactive),inactive,inactive,–

SMILES,activation [1],Potency [2],Potency [3],Potency [1]
COc1ccc(C(=O)Nc2ncc(-c3ccc(C(=O)O)cc3)s2)cc1,–,inactive,inactive,10.7 µM (active)
CC(O)(C(=O)O)C1CCC2(C)C1CCC1(C)C2CCC2C3(C)CCC(O)C(C)(COC4OC(CO)C(O)C(O)C4O)C3CCC21C (stereo not drawn),1.53% (inactive),inactive,inactive,–
COc1cc(C(C)=O)ccc1O[C@@H]1O[C@H](CO[C@@H]2O[C@@H](C)[C@H](O)[C@@H](O)[C@H]2O)[C@@H](O)[C@H](O)[C@H]1O,-13% (inactive),inactive,inactive,–
COc1ccc(CN2C(=O)C(=O)c3cc(S(=O)(=O)N4CCC[C@H]4COc4cccnc4)ccc32)cc1,19.7% (inactive),inactive,inactive,–
CCN(CCNC(=O)Nc1ccccc1Br)c1cccc(C)c1,5.67% (inactive),inactive,inactive,–
C=C1CC23CC(=O)C4C(CO)(CO)CCCC4(C)C2CCC1C3 (stereo not drawn),-3.05% (inactive),inactive,inactive,–
CCCCc1ccc(NS(=O)(=O)c2ccc(F)cc2)cc1,-9.55% (inactive),inactive,inactive,–
COc1cc(/C=C/C(=O)OC2CC(C)=C(C(=O)O)/C2=C/CO[C@@H]2O[C@H](CO)[C@@H](O)[C@H](O)[C@H]2O)ccc1O (stereo partly drawn),-8.93% (inactive),inactive,inactive,–
COc1cc(/C=C/C(=O)OC2CC3CCC2(C)C3(C)C)ccc1O (stereo not drawn),-14.5% (inactive),inactive,inactive,–
Cn1cc(S(C)=O)c(=O)c2ccc(F)cc21 (stereo not drawn),-7.53% (inactive),inactive,inactive,–
COc1cc2c(cc1O)[C@H](c1ccc(O[C@@H]3O[C@H](CO)[C@@H](O)[C@H](O)[C@H]3O)c(OC)c1)[C@@H](CO)[C@](O)(CO)C2,-15.3% (inactive),inactive,inactive,–
CC(=O)O[C@@H]1C[C@@H](OC(C)=O)C(C)(C)/C=C/[C@H](C)[C@H](OC(C)=O)[C@@]2(O)C[C@H](C)[C@H](OC(=O)c3ccccc3)[C@@H]2/C=C/1C,-3.82% (inactive),inactive,inactive,–
CC(C)(O)/C=C/C(=O)[C@](C)(O)[C@H]1[C@H](O)C[C@@]2(C)[C@@H]3CC=C4[C@@H](C=C(O[C@@H]5O[C@H](CO)[C@@H](O)[C@H](O)[C@H]5O)C(=O)C4(C)C)[C@]3(C)C(=O)C[C@]12C,-13.7% (inactive),inactive,inactive,–
C[C@@H](Cc1cc2c(c(C(N)=O)c1)N(CCCO)CC2)NCCOc1ccccc1OCC(F)(F)F,13.7% (inactive),inactive,inactive,–
CC1(C)CCC2(C(=O)OC3OCC(O)C(O)C3O)CCC3(C)C(=CCC4C5(C)CC(O)C(OC6OC(COC7OCC(O)C(O)C7O)C(O)C(O)C6O)C(C)(C)C5CCC43C)C2C1 (stereo not drawn),4.46% (inactive),inactive,inactive,–
CC(C)C(NC(=O)c1ccc2ccccc2n1)C(=O)NC(CC(=O)O)C(=O)COc1c(F)cccc1F (stereo not drawn),2.33% (inactive),inactive,inactive,–
COC(=O)C[C@H]1[C@]2(C)C3=C(C)[C@H](c4ccoc4)C[C@H]3O[C@@H]2[C@H](O)C2[C@](C)(C(=O)OC)C=CC(=O)[C@@]21C (stereo partly drawn),2.29% (inactive),inactive,inactive,–
C=C[C@@]1(C)CC(=O)C2[C@](C)(O1)[C@@H](OC(C)=O)[C@@H](O)[C@H]1C(C)(C)CCC[C@]21C (stereo partly drawn),-4.33% (inactive),inactive,inactive,–
CC(=O)OC1C(O)CC(O[C@@H]2O[C@H](CO)[C@@H](O)[C@H](O)[C@H]2O)C2CCC3C(=O)OC(c4ccoc4)CC3(C)C21 (stereo partly drawn),3.05% (inactive),inactive,inactive,–
Nc1ncnc2c([C@@H]3N[C@H](CO)[C@@H](O)[C@H]3O)c[nH]c12,-8.93% (inactive),inactive,inactive,–
C/C=C(\C)C(=O)O[C@H]1[C@@H](O[C@]2(COC(=O)CC(C)C)O[C@H](COC(=O)C(C)CC)[C@@H](OC(C)=O)[C@@H]2O)O[C@H](COC(C)=O)[C@@H](O)[C@@H]1O (stereo partly drawn),9.16% (inactive),inactive,inactive,–
COc1cc2ncnc(Nc3ccc(F)c(Cl)c3)c2cc1OCCCN1CCOCC1,-5.67% (inactive),inactive,inactive,–
CCCCC1CCC(c2nc(-c3ccncc3)no2)CC1 (stereo not drawn),-6.68% (inactive),inactive,inactive,–
CC(C)/C=C1\NC(=O)C(C(C)C)n2c1nc1ccccc1c2=O (stereo not drawn),-10.7% (inactive),inactive,inactive,–
C[C@@H]1O[C@@H](O[C@H]2[C@H](O)[C@@H](O)[C@H](O[C@H]3[C@H](O[C@H]4CC[C@@]5(C)C(=CC[C@@H]6C5CC[C@]5(C)[C@@H]7[C@H](C[C@@H]65)O[C@]5(CC[C@@](C)(CO[C@@H]6O[C@H](CO)[C@@H](O)[C@H](O)[C@H]6O)O5)[C@H]7C)C4)O[C@H](CO)[C@@H](O)[C@@H]3O)O[C@@H]2CO)[C@H](O)[C@H](O)[C@H]1O (stereo partly drawn),–,inactive,inactive,3.6 µM (active)
